# Data taken from PubChem BioAssay (Tox21).
# Where “and” joins values, the source holds several entries; their conditions need not be identical. Equal values may be shown once. Records with an inconclusive call do not appear. Entries that show only a call come without a potency. Where a structure was tested more than once in an assay, its records may differ in their call. Calls of active or inactive are those of the source. Unless noted, calls come from the whole dose curve; as a rule, active = well fitted curve in the direction sought with a large enough effect in the repeat runs; inconclusive = weak or mixed curves; inactive = no such curve, though single readings can be large; an effect the other way counts as inactive or inconclusive.
# How the values were obtained:
# [1] = qHTS assay to identify aromatase inhibitors - cell viability counter screen (AID 743084);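 note: cells stimulated with testosterone during compound exposure; nearly all actives have a fitted effect of over 55% in size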; note: potency is the fitted concentration of half-maximal effect
# [2] = biological target: Aryl hydrocarbon receptor (Homo sapiens) (UniProt P35869); test: qHTS assay to identify small molecule that activate the aryl hydrocarbon receptor (AhR) signaling pathway (AID 743085); note: nearly all actives have a fitted effect of over 15% in size; note: potency is the fitted concentration of half-maximal effect;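 for activation: HG2L7.5c1 human HepG2 liver cells with stably integrated DRE-driven firefly reporter; series mostly up to about 70 µM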
# How it was run: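 Cell line HG2L7.5c1 (human hepatoma, 20× DRE-luc). Plated, 5 h 37C, compound/DMSO added, 24 h 37C. CellTiter-Fluor 30 min 37C → fluorescence; then ONE-Glo 30 min RT → luminescence.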
# [3] = qHTS assay to identify small molecule that activate the aryl hydrocarbon receptor (AhR) signaling pathway - cell viability counter screen (AID 743086);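 note: HepG2 liver cells carrying the AhR DRE luciferase reporter; series mostly up to about 70 µM; nearly all actives have a fitted effect of over 45% in size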
# How it was run: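 HepG2-AhR-luc (HG2L7.5c1) cells, 4000/well, treated 24 h at 37 C with compound; viability measured as CellTiter-Fluor fluorescence after 30 min in the same wells as the luciferase read.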
# [4] = biological target: Peroxisome proliferator-activated receptor gamma (Homo sapiens) (UniProt P37231); test: qHTS assay to identify small molecule agonists of the peroxisome proliferator-activated receptor gamma (PPARg) signaling pathway (AID 743094; active = well fitted activation curve with a large enough effect in the signal ratio in the repeat runs, not every such curve was filed as active; the % refers to the signal ratio)
# How it was run: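 Reporter activation was scored by fluorescence of cleaved LiveBLAzer B/G substrate (1 h, room temperature) in PPARg-bla HEK293H cells previously treated 17 h at 37C with DMSO-dissolved compounds.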
# [5] = qHTS assay to identify small molecule antagonists of the peroxisome proliferator-activated receptor gamma (PPARg) signaling pathway - cell viability counter screen (AID 743194); note: nearly all actives have a fitted effect of over 55% in size
# How it was run: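 Cytotoxicity counter screen in PPARg-bla HEK293H cells, same wells as reporter assay. Compounds plus 50 nM rosiglitazone (final) for 17 h at 37 C, then viability read by CellTiter-Glo luminescence.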
# [6] = qHTS assay for small molecule activators of the heat shock response signaling pathway - cell viability counter screen (AID 743209); note: nearly all actives have a fitted effect of over 50% in size
# How it was run: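 Viability of HSE-bla HeLa cells is measured with CellTiter-Glo in the wells already used for the reporter read. Compound exposure lasts 5 h at 37 C, and luminescence is read after 30 min at room temperature.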
# [7] = qHTS assay for small molecule activators of the heat shock response signaling pathway (AID 743210; active = well fitted activation curve with a large enough effect in the signal ratio in the repeat runs, with a control signal flat, not every such curve was filed as active; the % refers to the signal ratio; note: potency is the fitted concentration of half-maximal effect;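 for activation: HeLa cells with beta-lactamase reporter driven by heat shock elements; series mostly up to about 63 µM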)
# How it was run: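 Following overnight attachment, HSE-bla HeLa cells received test compounds for 5 h at 37 C; beta-lactamase activity was then detected via FRET substrate fluorescence.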
# [8] = qHTS assay to identify small molecule agonists of the peroxisome proliferator-activated receptor delta (PPARd) signaling pathway - cell viability counter screen (AID 743211); note: nearly all actives have a fitted effect of over 55% in size
# How it was run: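 HEK293H PPARd-bla, 3000 cells/well; 5 h preincubation 37C/5% CO2; cpd in DMSO, 17 h 37C; B/G FRET substrate 2 h RT; CellTiter-Glo 30 min RT, luminescence.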
# [9] = biological target: Peroxisome proliferator-activated receptor delta (Homo sapiens) (UniProt Q03181); test: qHTS assay to identify small molecule agonists of the peroxisome proliferator-activated receptor delta (PPARd) signaling pathway (AID 743212; calls by dose curve)
# How it was run: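 Tox21 library screened in GeneBLAzer PPARd UAS-bla HEK293H cells. After compound treatment at 37 C, a FRET-based beta-lactamase substrate was applied for 2 h and fluorescence recorded.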
# [10] = qHTS assay to identify small molecule antagonists of the peroxisome proliferator-activated receptor delta (PPARd) signaling pathway - cell viability counter screen (AID 743213); note: nearly all actives have a fitted effect of over 50% in size
# How it was run: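 HEK293H cells with the PPARd UAS-bla reporter, co-treated 17 h at 37 C with compounds and L165041 (300 nM final), were lysed with CellTiter-Glo. Luminescence indicated viable cell content.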
# [11] = biological target: Peroxisome proliferator-activated receptor delta (Homo sapiens) (UniProt Q03181); test: qHTS assay to identify small molecule antagonists of the peroxisome proliferator-activated receptor delta (PPARd) signaling pathway (AID 743215; active = well fitted inhibition curve with a large enough effect in the signal ratio in the repeat runs, not every such curve was filed as active; the % refers to the signal ratio;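 note: cells stimulated with agonist L165041 at 300 nM final during compound exposure; series mostly up to about 62 µM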)
# How it was run: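 Plated HEK293H PPARd-bla cells rested 5 h at 37 C and 5% CO2. Compound, then agonist L165041 at 300 nM final, was added; 17 h at 37 C followed. Substrate loading, 2 h room temperature, fluorescence measured.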
# [12] = qHTS assay to identify small molecule agonists of the farnesoid-X-receptor (FXR) signaling pathway - cell viability counter screen (AID 743218); note: nearly all actives have a fitted effect of over 45% in size
# How it was run: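 Viability of FXR-bla HEK 293T cells is measured by ATP-based CellTiter-Glo luminescence following 16 h compound treatment at 37 C and a prior 2 h room-temperature beta-lactamase substrate step.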
# [13] = qHTS assay to identify small molecule antagonists of the farnesoid-X-receptor (FXR) signaling pathway - cell viability counter screen (AID 743221; active = well fitted cell-killing curve with a large enough effect in the repeat runs, not every such curve was filed as active; note: nearly all actives have a fitted effect of over 50% in size)
# How it was run: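 Luminescence from CellTiter-Glo measures cytotoxicity in GeneBLAzer FXR-UAS-bla HEK 293T cells. Cells were exposed to compounds with 50 uM chenodeoxycholic acid (final) for 16 h at 37 C, in wells also used for the reporter readout.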
# [14] = biological target: Vitamin D3 receptor (Homo sapiens) (UniProt P11473); test: qHTS assay to identify small molecule agonists of the vitamin D receptor (VDR) signaling pathway (AID 743222; calls by dose curve)
# How it was run: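 Fluorescence from cleaved LiveBLAzer B/G FRET substrate served as readout. VDR-bla cells had been treated 16 h at 37C with test compounds in DMSO, following a 4 h settling period, and substrate was loaded for 2 h at RT.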
# [15] = biological target: Vitamin D3 receptor (Homo sapiens) (UniProt P11473); test: qHTS assay to identify small molecule antagonists of the vitamin D receptor (VDR) signaling pathway (AID 743223; active = well fitted inhibition curve with a large enough effect in the signal ratio in the repeat runs, not every such curve was filed as active; the % refers to the signal ratio)
# How it was run: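 Antagonist mode uses 1alpha,25-dihydroxyvitamin D3 at 3 nM final as stimulus. VDR-bla cells receive compounds in DMSO, incubate 16 h at 37C, then a beta-lactamase FRET substrate for 2 h at room temperature before fluorescence measurement.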
# [16] = qHTS assay for small molecule agonists of the antioxidant response element (ARE) signaling pathway (AID 743202; active = well fitted activation curve with a large enough effect in the signal ratio in the repeat runs, not every such curve was filed as active; the % refers to the signal ratio; note: potency is the fitted concentration of half-maximal effect)
# How it was run: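 HepG2 ARE-bla cells; 16 h treatment at 37 C; FRET-based beta-lactamase fluorescence read after 2 h substrate incubation at room temperature.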
# [17] = biological target: Peroxisome proliferator-activated receptor gamma (Homo sapiens) (UniProt P37231); test: qHTS assay to identify small molecule antagonists of the peroxisome proliferator-activated receptor gamma (PPARg) signaling pathway (AID 743191; calls by dose curve; note: nearly all actives have a fitted effect of over 30% in size; note: potency is the fitted concentration of half-maximal effect)
# How it was run: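 GeneBLAzer PPARg UAS-bla HEK293H cells, 5 h post-plating, exposed to compounds 17 h at 37C. LiveBLAzer B/G FRET substrate added for 1 h at room temperature; beta-lactamase reporter read by fluorescence intensity.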
# [18] = qHTS assay for small molecule agonists of the antioxidant response element (ARE) signaling pathway - cell viability counter screen (AID 743203; calls by dose curve; note: nearly all actives have a fitted effect of over 55% in size)
# How it was run: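 Viability counter screen: stably transfected ARE-bla HepG2 line, 16 hrs compound exposure at 37C/5% CO2, ATP-based CellTiter-Glo luminescence measured in the reporter wells.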
# [19] = biological target: Bile acid receptor (Homo sapiens) (UniProt Q96RI1); test: qHTS assay to identify small molecule agonists of the farnesoid-X-receptor (FXR) signaling pathway (AID 743220; active = well fitted activation curve with a large enough effect in the signal ratio in the repeat runs, not every such curve was filed as active; the % refers to the signal ratio)
# How it was run: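 FXR-UAS-bla HEK 293T cells carrying a UAS-driven beta-lactamase reporter were plated for 5 h at 37C/5% CO2, then exposed to DMSO-dissolved Tox21 10K compounds for 16 h at 37C. A LiveBLAzer B/G FRET substrate was loaded for 2 h at room temperature before fluorescence reading.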
# Vitamin D3 receptor (Homo sapiens), sequence (P11473 whole entry, looked up): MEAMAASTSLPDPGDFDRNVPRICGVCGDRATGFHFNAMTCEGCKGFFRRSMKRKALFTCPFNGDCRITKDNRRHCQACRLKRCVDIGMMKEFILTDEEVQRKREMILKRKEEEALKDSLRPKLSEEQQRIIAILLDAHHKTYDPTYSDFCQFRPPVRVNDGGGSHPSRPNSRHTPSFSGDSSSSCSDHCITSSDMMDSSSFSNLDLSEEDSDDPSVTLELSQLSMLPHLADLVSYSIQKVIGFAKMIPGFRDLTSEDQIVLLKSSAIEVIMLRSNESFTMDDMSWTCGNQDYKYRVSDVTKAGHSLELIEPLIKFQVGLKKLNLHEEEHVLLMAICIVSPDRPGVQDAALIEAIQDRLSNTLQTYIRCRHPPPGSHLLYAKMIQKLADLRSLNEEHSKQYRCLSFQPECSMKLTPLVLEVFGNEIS
# Bile acid receptor (Homo sapiens), sequence (Q96RI1 whole entry, looked up): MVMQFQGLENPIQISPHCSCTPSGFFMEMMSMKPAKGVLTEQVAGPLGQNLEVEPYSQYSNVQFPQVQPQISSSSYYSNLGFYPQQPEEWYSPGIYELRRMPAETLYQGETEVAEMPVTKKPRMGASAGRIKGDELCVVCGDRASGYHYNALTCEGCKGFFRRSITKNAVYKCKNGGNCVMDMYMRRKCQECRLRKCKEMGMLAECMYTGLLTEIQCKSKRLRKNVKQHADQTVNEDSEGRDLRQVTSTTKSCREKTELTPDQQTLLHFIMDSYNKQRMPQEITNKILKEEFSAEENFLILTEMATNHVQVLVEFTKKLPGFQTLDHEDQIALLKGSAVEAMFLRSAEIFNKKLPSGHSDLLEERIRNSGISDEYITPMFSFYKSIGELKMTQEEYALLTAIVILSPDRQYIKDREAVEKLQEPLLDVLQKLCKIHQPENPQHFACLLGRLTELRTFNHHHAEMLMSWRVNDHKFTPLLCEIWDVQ
# Aryl hydrocarbon receptor (Homo sapiens), sequence (P35869 whole entry, looked up): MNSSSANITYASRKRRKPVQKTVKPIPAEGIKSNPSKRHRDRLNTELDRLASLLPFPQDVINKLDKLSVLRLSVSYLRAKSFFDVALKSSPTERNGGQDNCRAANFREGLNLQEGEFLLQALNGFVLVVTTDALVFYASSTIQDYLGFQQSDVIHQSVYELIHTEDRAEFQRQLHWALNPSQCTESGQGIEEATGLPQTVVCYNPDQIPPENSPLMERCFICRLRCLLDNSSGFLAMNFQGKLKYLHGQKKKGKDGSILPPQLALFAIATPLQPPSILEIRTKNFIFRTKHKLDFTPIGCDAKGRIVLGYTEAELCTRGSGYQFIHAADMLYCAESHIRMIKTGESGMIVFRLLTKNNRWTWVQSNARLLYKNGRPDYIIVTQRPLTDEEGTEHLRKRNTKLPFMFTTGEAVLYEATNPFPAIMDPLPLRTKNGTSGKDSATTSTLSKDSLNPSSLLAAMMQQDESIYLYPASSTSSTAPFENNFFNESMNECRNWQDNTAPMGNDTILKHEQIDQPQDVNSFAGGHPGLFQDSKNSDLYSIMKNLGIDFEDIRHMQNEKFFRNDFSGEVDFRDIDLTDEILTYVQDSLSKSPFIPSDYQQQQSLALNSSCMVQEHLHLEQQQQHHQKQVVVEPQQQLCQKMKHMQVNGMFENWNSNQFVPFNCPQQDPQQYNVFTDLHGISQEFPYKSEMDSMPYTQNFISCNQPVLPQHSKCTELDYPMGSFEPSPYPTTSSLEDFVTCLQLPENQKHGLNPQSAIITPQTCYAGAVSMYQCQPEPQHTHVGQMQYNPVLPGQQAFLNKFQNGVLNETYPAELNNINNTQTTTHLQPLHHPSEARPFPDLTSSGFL
# Peroxisome proliferator-activated receptor gamma (Homo sapiens), sequence (P37231 whole entry, looked up): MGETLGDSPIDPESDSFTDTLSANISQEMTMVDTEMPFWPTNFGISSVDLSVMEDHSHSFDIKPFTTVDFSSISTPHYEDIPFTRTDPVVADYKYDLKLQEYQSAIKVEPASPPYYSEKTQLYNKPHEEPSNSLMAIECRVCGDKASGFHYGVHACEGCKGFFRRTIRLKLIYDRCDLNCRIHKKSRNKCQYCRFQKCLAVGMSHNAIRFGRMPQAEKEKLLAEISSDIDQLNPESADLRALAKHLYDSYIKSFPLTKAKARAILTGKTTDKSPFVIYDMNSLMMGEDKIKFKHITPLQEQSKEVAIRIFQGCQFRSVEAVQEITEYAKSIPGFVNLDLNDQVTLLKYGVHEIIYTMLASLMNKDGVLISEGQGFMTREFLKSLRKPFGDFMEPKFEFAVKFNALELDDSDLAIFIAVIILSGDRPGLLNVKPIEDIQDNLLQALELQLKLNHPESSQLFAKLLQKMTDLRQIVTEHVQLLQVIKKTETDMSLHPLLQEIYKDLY
# Peroxisome proliferator-activated receptor delta (Homo sapiens), sequence (Q03181 whole entry, looked up): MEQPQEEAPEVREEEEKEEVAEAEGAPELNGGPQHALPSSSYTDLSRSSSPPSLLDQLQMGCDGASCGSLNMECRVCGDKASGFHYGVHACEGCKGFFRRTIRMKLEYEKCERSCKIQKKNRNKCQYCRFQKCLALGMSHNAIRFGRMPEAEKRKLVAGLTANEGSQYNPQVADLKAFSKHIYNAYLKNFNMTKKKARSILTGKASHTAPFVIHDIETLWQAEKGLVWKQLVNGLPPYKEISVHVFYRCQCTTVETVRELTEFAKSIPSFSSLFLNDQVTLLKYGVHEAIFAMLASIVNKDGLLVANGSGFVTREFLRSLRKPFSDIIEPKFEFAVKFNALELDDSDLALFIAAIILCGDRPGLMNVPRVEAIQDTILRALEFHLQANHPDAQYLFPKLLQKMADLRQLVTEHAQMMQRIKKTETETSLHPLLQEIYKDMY
Structure (SMILES),Potency [1],Potency [2],outcome [3],outcome [4],outcome [5],Potency [6],Potency [7],Potency [8],outcome [9],outcome [10],outcome [11],Potency [12],Potency [13],outcome [14],outcome [15],Potency [16],Potency [17],Potency [18],outcome [19]
CC(C)c1cccc(C(C)C)c1O,inactive,inactive,inactive,inactive,inactive,inactive,inactive,inactive,inactive,inactive,inactive,inactive,inactive,inactive,inactive,,,,
C/C=C/c1ccc2c(c1)OCO2,inactive,,inactive,inactive,inactive,inactive,inactive,inactive,,inactive,,inactive,inactive,inactive,inactive,inactive,,,
CC(C)(C)C(=O)CCl,inactive,,inactive,inactive,inactive,inactive,inactive,inactive,inactive,inactive,inactive,inactive,inactive,inactive,inactive,inactive,,,
NNc1ccccc1,inactive,,inactive,inactive,inactive,inactive,inactive,inactive,,inactive,,inactive,inactive,,,,13.8 µM (active) and inactive,inactive,
CNC(=O)O/N=C/C(C)(C)S(C)=O (configuration not stated),inactive,,inactive,inactive,inactive,inactive,inactive,inactive,inactive,inactive,inactive,inactive,inactive,inactive,inactive,inactive,,,inactive
CN1C(=O)CCS(=O)(=O)C1c1ccc(Cl)cc1 (configuration not stated),inactive,inactive,inactive,,inactive,inactive,inactive,inactive,inactive,inactive,inactive,inactive,inactive,inactive,inactive,inactive,,inactive,
COc1cc(-c2ccc(N)c(OC)c2)ccc1N,inactive,,inactive,inactive,inactive,inactive,inactive,inactive,inactive,inactive,inactive,inactive,inactive,inactive,inactive,,inactive and 33.1 µM (active),,
CNC(=O)Oc1cccc2ccccc12,inactive,5.31 µM (active) and 54 µM (active) and 27.3 µM (active),inactive,,inactive,inactive,inactive,inactive,inactive,inactive,inactive,inactive,inactive,inactive,inactive,,,,inactive
Nc1ccc(N)cc1,inactive and 54.7 µM (active) and 43.3 µM (active),,inactive,inactive,inactive,inactive,,inactive,,inactive,,inactive,inactive,inactive,inactive,,inactive,inactive,inactive
CC(C)CCCCCCOC(=O)c1ccccc1C(=O)OCCCCCCC(C)C,inactive,inactive,inactive,,inactive,inactive,inactive,inactive,inactive,inactive,inactive,inactive,inactive,inactive,inactive,,,inactive,inactive
Nc1ccc([As](=O)(O)O)cc1,inactive,,inactive,inactive,inactive,inactive,inactive,inactive,inactive,inactive,inactive,inactive,inactive,inactive,,inactive,inactive,inactive,
O=C(O)C1C(C(=O)O)C2(Cl)C(Cl)=C(Cl)C1(Cl)C2(Cl)Cl (configuration not stated),inactive,inactive,inactive,,inactive,inactive,inactive,inactive,inactive,inactive,inactive,inactive,inactive,,,,,inactive,inactive
CNCC(O)c1ccc(O)cc1 (configuration not stated),inactive,inactive,inactive,inactive,inactive,inactive,inactive,inactive,inactive,inactive,,inactive,inactive,inactive,inactive,,,,inactive
CN(C)CCC#N,inactive,,inactive,inactive,inactive,inactive,inactive,inactive,inactive,inactive,inactive,inactive,inactive,inactive,inactive,inactive,,inactive,
Sc1ccccc1,inactive,inactive,inactive,,inactive,inactive,44.3 µM (active) and inactive,inactive,inactive,inactive,inactive,inactive,inactive,inactive,inactive,,,inactive,
Nc1nc(N)nc(NC2CC2)n1,inactive,inactive,inactive,,inactive,inactive,inactive and 43.6 µM (active),inactive,inactive,inactive,inactive,inactive,inactive,,,,,,inactive
CSc1nnc(C(C)(C)C)c(=O)n1N,,,inactive,,inactive,inactive,inactive,inactive,inactive,inactive,inactive,inactive,inactive,inactive,inactive,inactive,,inactive,inactive
Cl/C=C/Cl,inactive,inactive,inactive,,inactive,inactive,inactive,inactive,inactive,inactive,inactive,inactive,inactive,inactive,inactive,,,,
Cc1ccccc1N,inactive,inactive,inactive,,inactive,inactive,inactive,inactive,inactive,inactive,inactive,inactive,inactive,,,inactive,,,
O=C(O)C(Br)Br,inactive,,inactive,inactive,inactive,inactive,inactive,inactive,,inactive,,inactive,inactive,inactive,inactive,86.3 nM (active),,,inactive
